Where “and” joins values, the source holds several entries; their conditions need not be identical. Identical values can stand only once. The whole screen tested about 5,500 compounds, of which about 2,000 (36%) were called active. Another 18% or so got no clear call; they are omitted. Rule as the data show it: active = normalized growth mostly below about 0.91 (no sharp cut-off); inconclusive = no clear call, values can overlap the other calls; inactive = mostly above about 0.92. This is one part of the list.
Experiment: chemical genetic growth profiling, strain panel (AID 1159580);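 also: tested at 20 µM; growth read once vehicle control cultures reached saturation at 30 °C; 1 = growth at the plate median or of vehicle wells; lower values mean less growth of the strain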
Details: growth OD

Measured: normalized growth

CN1CCc2c(c3ccccc3n2Cc2ccccc2)C1
inactive: S. cerevisiae deletion strains, locus YAL013W, strain DEP1, active compounds read low 0.927 | S. cerevisiae deletion strains, locus YBR229C, strain ROT2, active compounds read low 1 | S. cerevisiae deletion strains, locus YCL029C, strain bik1, active compounds read low 1.06 | S. cerevisiae deletion strains, locus YDL035C, strain GPR1, active compounds read low 0.913 | S. cerevisiae deletion strains, locus YDL074C, strain BRE1, active compounds read low 0.819 | S. cerevisiae deletion strains, locus YDL101C, strain DUN1, active compounds read low 1.02 | S. cerevisiae deletion strains, locus YDL134C, strain PPH21, active compounds read low 0.987 | S. cerevisiae deletion strains, locus YDL185W, strain tfp1, active compounds read low 1.01 | S. cerevisiae deletion strains, locus YDL192W, strain arf1, active compounds read low 1.01 | S. cerevisiae deletion strains, locus YDR101C, strain arx1, active compounds read low 1 | S. cerevisiae deletion strains, locus YDR150W, strain NUM1, active compounds read low 1.01 | S. cerevisiae deletion strains, locus YDR162C, strain NBP2, active compounds read low 0.992 | S. cerevisiae deletion strains, locus YDR318W, strain mcm21, active compounds read low 0.992 | S. cerevisiae deletion strains, locus YDR388W, active compounds read low 0.981 | S. cerevisiae deletion strains, locus YDR502C, strain sam2, active compounds read low 0.953 | S. cerevisiae deletion strains, locus YEL061C, strain CIN8, active compounds read low 1 | S. cerevisiae deletion strains, locus YER110C, active compounds read low 1.01 | S. cerevisiae deletion strains, locus YER155C, strain BEM2, active compounds read low 1.02 | S. cerevisiae deletion strains, locus YER167W, strain BCK2, active compounds read low 0.98 | S. cerevisiae deletion strains, locus YGL078C, strain dbp3, active compounds read low 1.01 | S. cerevisiae deletion strains, locus YGL086W, strain mad1, active compounds read low 0.963 | S. cerevisiae deletion strains, locus YGL248W, strain PDE1, active compounds read low 0.998 | S. cerevisiae deletion strains, locus YGR078C, strain PAC10, active compounds read low 0.932 | S. cerevisiae deletion strains, locus YHR030C, strain SLT2, active compounds read low 0.949 and 1.03 | S. cerevisiae deletion strains, locus YHR079C, strain IRE1 (second series), active compounds read low 1.01 | S. cerevisiae deletion strains, locus YHR079C, strain IRE1, active compounds read low 1.03 | S. cerevisiae deletion strains, locus YHR094C, strain hxt1, active compounds read low 1.01 | S. cerevisiae deletion strains, locus YHR129C, strain ARP1, active compounds read low 1.01 | S. cerevisiae deletion strains, locus YHR200W, strain rpn10, active compounds read low 0.999 | S. cerevisiae deletion strains, locus YIL066C, strain RNR3, active compounds read low 0.951 | S. cerevisiae deletion strains, locus YIL073C, strain SPO22, active compounds read low 0.956 | S. cerevisiae deletion strains, locus YIL125W, strain kgd1, active compounds read low 0.996 | S. cerevisiae deletion strains, locus YIR030C, strain dcg1, active compounds read low 1.01 | S. cerevisiae deletion strains, locus YJL095W, strain BCK1, active compounds read low 0.847 and 1.02 | S. cerevisiae deletion strains, locus YJL134W, strain LCB3, active compounds read low 1 | S. cerevisiae deletion strains, locus YJL168C, strain set2, active compounds read low 1.02 | S. cerevisiae deletion strains, locus YJL187C, strain SWE1 (second series), active compounds read low 0.96 | S. cerevisiae deletion strains, locus YJR043C, strain POL32, active compounds read low 1.06 | S. cerevisiae deletion strains, locus YJR066W, strain TOR1, active compounds read low 0.949 | S. cerevisiae deletion strains, locus YJR075W, strain HOC1, active compounds read low 0.934 | S. cerevisiae deletion strains, locus YKL009W, strain mrt4, active compounds read low 0.934 | S. cerevisiae deletion strains, locus YKL068W, active compounds read low 0.995 | S. cerevisiae deletion strains, locus YKL085W, strain MDH1 (second series), active compounds read low 0.99 | S. cerevisiae deletion strains, locus YKL085W, strain MDH1, active compounds read low 0.99 | S. cerevisiae deletion strains, locus YKL190W, strain CNB1, active compounds read low 0.996 | S. cerevisiae deletion strains, locus YKR001C, strain vps1, active compounds read low 1.01 | S. cerevisiae deletion strains, locus YLR058C, strain SHM2, active compounds read low 0.998 | S. cerevisiae deletion strains, locus YLR102C, strain apc9, active compounds read low 1.01 | S. cerevisiae deletion strains, locus YLR113W, strain HOG1, active compounds read low 0.995 | S. cerevisiae deletion strains, locus YLR268W, strain sec22, active compounds read low 1.03 | S. cerevisiae deletion strains, locus YLR330W, strain CHS5, active compounds read low 1.01 | S. cerevisiae deletion strains, locus YLR371W, strain rom2, active compounds read low 1.01 | S. cerevisiae deletion strains, locus YML016C, strain PPZ1, active compounds read low 1 | S. cerevisiae deletion strains, locus YML032C, strain rad52, active compounds read low 0.995 | S. cerevisiae deletion strains, locus YML124C, strain tub3, active compounds read low 1.02 | S. cerevisiae deletion strains, locus YMR078C, strain ctf18, active compounds read low 1.01 | S. cerevisiae deletion strains, locus YMR223W, strain ubp8, active compounds read low 0.953 | S. cerevisiae deletion strains, locus YMR263W, strain SAP30, active compounds read low 0.912 | S. cerevisiae deletion strains, locus YMR307W, strain GAS1, active compounds read low 0.979 | S. cerevisiae deletion strains, locus YNL067W, strain RPL9B, active compounds read low 0.959 | S. cerevisiae deletion strains, locus YNL153C, strain GIM3, active compounds read low 0.945 | S. cerevisiae deletion strains, locus YNL183C, strain NPR1, active compounds read low 0.96 | S. cerevisiae deletion strains, locus YNL233W, strain BNI4, active compounds read low 0.956 | S. cerevisiae deletion strains, locus YNL250W, strain rad50, active compounds read low 1.01 | S. cerevisiae deletion strains, locus YNL271C, strain bni1, active compounds read low 1.02 | S. cerevisiae deletion strains, locus YNL298W, strain CLA4, active compounds read low 1 | S. cerevisiae deletion strains, locus YNL307C, strain MCK1, active compounds read low 0.924 | S. cerevisiae deletion strains, locus YNL322C, strain KRE1, active compounds read low 1.01 | S. cerevisiae deletion strains, locus YNR052C, strain pop2, active compounds read low 0.98 | S. cerevisiae deletion strains, locus YOL006C, strain TOP1, active compounds read low 0.555 | S. cerevisiae deletion strains, locus YOL012C, strain htz1 1.16 | S. cerevisiae deletion strains, locus YOL147C, strain pex11, active compounds read low 1.01 | S. cerevisiae deletion strains, locus YOR061W, strain CKA2, active compounds read low 0.977 | S. cerevisiae deletion strains, locus YOR069W, strain VPS5, active compounds read low 1 | S. cerevisiae deletion strains, locus YOR136W, strain idh2, active compounds read low 0.996 | S. cerevisiae deletion strains, locus YOR144C, strain elg1, active compounds read low 1.01 | S. cerevisiae deletion strains, locus YOR184W, strain ser1, active compounds read low 0.983 | S. cerevisiae deletion strains, locus YOR231W, strain MKK1, active compounds read low 1.03 | S. cerevisiae deletion strains, locus YOR316C, strain cot1, active compounds read low 1.01 | S. cerevisiae deletion strains, locus YPL241C, strain CIN2, active compounds read low 1 | S. cerevisiae deletion strains, locus YPL256C, strain CLN2, active compounds read low 1.06 | S. cerevisiae deletion strains, locus YPR119W, strain clb2, active compounds read low 1.02 | S. cerevisiae deletion strains, locus YPR141C, strain kar3, active compounds read low 0.999 | S. cerevisiae deletion strains, locus YPR163C, strain tif3, active compounds read low 0.991 | S. cerevisiae deletion strains, locus YPR167C, strain met16, active compounds read low 1 | S. cerevisiae deletion strains, strain wtn01, active compounds read low 0.975 | S. cerevisiae strains, strain wild type, active compounds read low 0.947
active: S. cerevisiae deletion strains, locus YBR021W, strain FUR4, active compounds read low 0.631 | S. cerevisiae deletion strains, locus YGR135W, strain pre9, active compounds read low 0.863 | S. cerevisiae deletion strains, locus YGR229C, strain SMI1, active compounds read low 0.577 | S. cerevisiae deletion strains, locus YGR252W, strain gcn5, active compounds read low 0.646 | S. cerevisiae deletion strains, locus YLR039C, strain RIC1, active compounds read low 1.4 [resistant] | S. cerevisiae deletion strains, locus YLR262C, strain YPT6, active compounds read low 1.56 [resistant] | S. cerevisiae deletion strains, locus YLR342W, strain FKS1 (second series), active compounds read low 0.64 | S. cerevisiae deletion strains, locus YLR418C, strain cdc73, active compounds read low 0.714 | S. cerevisiae deletion strains, locus YNL128W, strain TEP1, active compounds read low 0.58 | S. cerevisiae deletion strains, locus YPL055C, strain LGE1, active compounds read low 0.731

From PubChem BioAssay AID1159580 (chemical genetic matrix, 2015)
